Laboratory results taken from PubChem BioAssay (NCI).
The panel holds about 83,000 compounds, 20% with a hit somewhere; the sample as a whole holds those more often.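 In brief: 96-well plates, 48 h treatment, single concentration, percent growth endpoint.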 Activity calls are given as the source filed them. The calls were made as follows: active = growth percent below 10; inactive = the rest.

Legend:
Assay in all cases: NCI-60 one-dose screen, 48 h (100 = growth as untreated, 0 = no growth, -100 = all killed)
Conditions in all cases: 10 µM unless noted
[1] = test system: NCI-H23 lung
[2] = test system: NCI-H226 lung
[3] = test system: NCI-H322M lung
[4] = test system: HOP-62 NSCLC
[5] = test system: NCI-H460 lung
[6] = test system: NCI-H522 lung
[7] = test system: A549/ATCC NSCLC
[8] = test system: 786-0 renal
[9] = test system: COLO 205 colon
[10] = test system: DU-145 prostate
[11] = test system: K-562 leukemia
[12] = test system: MALME-3M melanoma
[13] = test system: MDA-MB-231 breast
[14] = test system: RXF 393 renal
[15] = test system: SF-268 CNS
[16] = test system: SF-295 CNS
[17] = test system: SF-539 CNS
[18] = test system: UACC-257 melanoma
[19] = test system: M14 melanoma

Measured: growth

CCOC(=O)N1C2CCC(C2)N1C(=O)OCC
inactive: [1] 104% | [2] 91.9% | [3] 115% | [4] 108% | [5] 108% | [6] 91.5% | [7] 107% | [8] 101% | [9] 110% | [10] 104% | [11] 94.6% | [12] 104% | [13] 115% | [14] 106% | [15] 97% | [16] 106% | [17] 132% | [18] 107% | [19] 108%

CC1=C(/C=C/C(C)=C/C=C(C(=O)O)\C(C)=C\C(=O)O)C(C)(C)CCC1
inactive: [1] 101% | [2] 112% | [3] 103% | [4] 108% | [5] 104% | [6] 77.9% | [7] 93.7% | [8] 99.5% | [9] 112% | [10] 109% | [11] 87% | [12] 128% | [13] 98.6% | [14] 106% | [15] 100% | [16] 130% | [17] 93.6% | [18] 92.4% | [19] 101%

O=C1Nc2ccccc2/C1=C\c1nc(C2CCN(S(=O)(=O)c3ccc(F)cc3)CC2)n2ccccc12
inactive: [1] 42% | [2] 41.2% | [3] 55.5% | [4] 47.8% | [5] 65% | [6] 16.5% | [7] 68.1% | [9] 79.1% | [10] 57.1% | [11] 56.9% | [13] 32.8% | [14] 16.6% | [15] 14.2% | [16] 46.5% | [17] 27.4% | [18] 72% | [19] 61.5%
active: [8] -3.81% | [12] 3.9%

CCSc1cnnc2ccccc12
inactive: [1] 101% | [2] 101% | [3] 118% | [4] 104% | [5] 118% | [6] 97.8% | [7] 108% | [8] 109% | [9] 111% | [10] 113% | [11] 85.7% | [12] 124% | [13] 103% | [14] 123% | [15] 102% | [16] 117% | [17] 106% | [18] 113% | [19] 105%

COc1ccc(-c2cc(-c3ccc(OC)cc3)c3sc(=O)[nH]c3n2)cc1
inactive: [1] 98% | [2] 71% | [3] 82.3% | [4] 70.5% | [5] 94% | [6] 69.1% | [7] 78.4% | [8] 79.3% | [9] 107% | [10] 107% | [11] 94.2% | [12] 109% | [13] 87.6% | [14] 77.7% | [15] 92.6% | [16] 96.8% | [17] 81.8% | [18] 104% | [19] 109%

CCC(=O)OCc1ccc(OC)cc1
inactive: [1] 99% | [2] 101% | [3] 110% | [4] 109% | [5] 111% | [6] 106% | [7] 107% | [8] 101% | [9] 113% | [10] 123% | [11] 94.4% | [12] 124% | [13] 101% | [14] 118% | [15] 115% | [16] 101% | [17] 93.5% | [18] 96.6% | [19] 100%

N/N=C(\C(=N\N)c1ccccc1)c1ccccc1
inactive: [1] 98.8% | [2] 88.2% | [3] 94.6% | [4] 91.7% | [5] 108% | [6] 86.6% | [7] 101% | [8] 97.6% | [9] 108% | [10] 113% | [11] 111% | [12] 88% | [13] 111% | [14] 118% | [15] 103% | [16] 105% | [17] 103% | [18] 107% | [19] 96.6%

CC(=O)OC[C@H]1O[C@@H](n2c(=O)cc(N)[nH]c2=O)C(OC(C)=O)[C@@H]1OC(C)=O (some centres undefined)
inactive: [1] 98.5% | [2] 90.6% | [3] 105% | [4] 95% | [5] 107% | [6] 100% | [7] 97.7% | [8] 102% | [9] 115% | [10] 108% | [11] 108% | [12] 98.4% | [13] 107% | [14] 104% | [15] 97.9% | [16] 94.2% | [17] 98% | [18] 98% | [19] 91.3%

CC(C)(C)[Si](C)(C)OC1[C@@H](O[Si](C)(C)C(C)(C)C)[C@@H](CNC(=O)NC(=O)NC(=O)CI)O[C@H]1n1cnc2c(NC(=O)Nc3ccccc3)ncnc21 (some centres undefined)
inactive: [2] 108% | [3] 111% | [5] 78.8% | [7] 65.5% | [9] 45.2% | [10] 90.7% | [11] 52.3% | [15] 26.4% | [18] 105% | [19] 73.1%
active: [1] -51.8% | [4] 2.91% | [6] -80.4% | [8] 7.17% | [12] -83.3% | [13] -49.7% | [14] -5.13% | [16] -56.8% | [17] -63.2%

c1ccc(-c2ccc(-c3ccccc3)[nH]2)cc1
inactive: [1] 86.5% | [2] 86.5% | [3] 95.6% | [4] 105% | [5] 103% | [6] 85.7% | [7] 88.7% | [8] 96.6% | [9] 127% | [10] 102% | [11] 81.1% | [12] 96.4% | [13] 89.5% | [14] 102% | [15] 98.6% | [16] 109% | [17] 93.9% | [18] 101% | [19] 110%

COc1ccc2[nH]cc(C3(c4c[nH]c5ccc(OC)cc45)C(=O)Nc4ccc(F)cc43)c2c1
inactive: [1] 97% | [2] 70% | [3] 98.1% | [4] 83.3% | [6] 78.5% | [7] 75.3% | [8] 82.6% | [9] 72.9% | [10] 81.2% | [12] 80.1% | [13] 101% | [14] 78.8% | [15] 53.9% | [16] 56.7% | [17] 78.5% | [18] 94% | [19] 86.7%
active: [5] 4.92% | [11] -16.5%

CCOCCNc1ccc(S(=O)(=O)c2ccc(N)cc2)cc1N
inactive: [1] 92.5% | [2] 94.6% | [3] 101% | [4] 110% | [5] 109% | [6] 96% | [7] 91.5% | [8] 108% | [9] 110% | [10] 119% | [11] 107% | [12] 109% | [13] 118% | [14] 130% | [15] 97.1% | [16] 96.2% | [17] 109% | [18] 92.8% | [19] 112%

O=[N+]([O-])c1ccc(N=Nc2c(NNc3ccc([N+](=O)[O-])cn3)cc(S(=O)(=O)O)c3ccccc23)nc1
inactive: [1] 81.2% | [2] 95.8% | [3] 60.8% | [4] 85.5% | [5] 63.7% | [6] 84.9% | [7] 89.2% | [8] 109% | [9] 106% | [10] 74.9% | [11] 94.3% | [12] 129% | [13] 57% | [14] 120% | [15] 63.9% | [16] 114% | [17] 89.3% | [18] 101% | [19] 60.6%

COc1cccc(-c2cc(-c3cccs3)c(C#N)c(=O)[nH]2)c1
inactive: [1] 98.9% | [2] 110% | [3] 108% | [4] 108% | [5] 102% | [6] 98.8% | [7] 102% | [8] 94.1% | [9] 111% | [10] 108% | [11] 102% | [12] 110% | [13] 106% | [14] 117% | [15] 104% | [16] 102% | [17] 101% | [18] 115% | [19] 105%

COC(=O)c1ccc2c(c1)nc(-c1ccc(Cl)cc1)n2-c1cc(C(C)(C)C)[nH]n1
inactive: [1] 60.7% | [2] 94.3% | [3] 92.5% | [4] 116% | [5] 45.1% | [6] 38% | [7] 47.2% | [8] 46% | [9] 112% | [10] 85.9% | [11] 34.3% | [12] 14.8% | [13] 92% | [14] 45.7% | [15] 68.5% | [16] 43.3% | [17] 60.4% | [18] 62.3% | [19] 33.8%

CN(C)c1nc(-c2cccs2)n2nc(-c3ccco3)cc2n1
inactive: [1] 87.2% | [2] 90.2% | [3] 106% | [4] 106% | [5] 98.4% | [6] 96.2% | [7] 101% | [8] 96.1% | [9] 126% | [10] 116% | [11] 106% | [12] 121% | [13] 82.6% | [14] 83.7% | [15] 104% | [16] 106% | [17] 93.6% | [18] 113% | [19] 98%
